In PubChem BioAssay (NCATS):
Results filed as inconclusive are left out. Where a call stands in place of a potency, no number is given. Active and inactive are the calls of the source. Unless noted, calls follow the shape of the dose curve; as a rule, active = well fitted curve in the direction sought with a large enough effect; inconclusive = small, poorly fitted or top-dose-only effect, or another doubt; inactive = no such curve, though single readings can be large; an effect the other way counts as inactive or inconclusive.

What was measured:
[1] = qHTS of Nrf2 Activators: LOPAC Validation (AID 624149)
In short: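 AREc32 cells carrying an ARE-driven firefly luciferase were grown overnight in OPTI-MEM with 5% FBS, then exposed to compounds for 24 hr at 37 deg C. Luciferase signal was read after 30 min with Steady-Glo at RT.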

[2] = biological target: Arylsulfatase A (Homo sapiens) (UniProt P15289); assay: qHTS screen for enhancers of Arylsulfatase A (ASA1): LOPAC Validation Assay (AID 720538)
In short: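 SV40-transformed skin fibroblasts from an MLD patient (ASA-I179S) were treated with compounds for 48h at 37 degree C, then lysed with 0.5mM pNCS final substrate for 14h at room temperature; NaOH stop, fluorescence read (Ex=525 nm; Em=598 nm).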

[3] = qHTS for compounds that reverse cellular toxicity of Amyloid beta (A-beta) peptide in yeast: LOPAC Validation Assay (AID 720559)
In short: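 Yeast cells expressing toxic A-beta were combined with pinned compounds in growth medium and incubated 48 hr at 30 C. Growth was read as absorbance at 600 nm and normalized to DMSO and to an equimolar FeCl3/clioquinol positive control.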

[4] = qHTS for Activators of Parkin Expression: LOPAC Validation Assay (NLuc Reporter) (AID 720572)
In short: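 Parkin promoter-driven FLuc/NLuc neuronal reporter cells; 24 h plating, 7-pt dose response, 24 h at 37 C/5% CO2; FLuc then NanoLuc reagent, 10 min each, luminescence; DMSO/positive control normalized.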

[5] = qHTS for Activators of Parkin Expression: LOPAC Validation Assay (FLuc Reporter) (AID 720573)
In short: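 Neuronal cell line stably carrying FLuc/NLuc coincidence reporter under Parkin promoter; cells plated 24 h, then compounds added in 7-point dose response for 24 h at 37 C. FLuc luminescence read; normalized to DMSO and positive control (100%).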

[6] = biological target: T1, Hexokinase-4 (Homo sapiens) + Glucokinase regulatory protein (Homo sapiens) (UniProt P35557+Q14397); assay: qHTS assay for inhibitors of recombinant human GCK-GKRP interaction: Diaphorase-coupled assay (AID 743205)
T1 sequence (P35557 whole entry, looked up): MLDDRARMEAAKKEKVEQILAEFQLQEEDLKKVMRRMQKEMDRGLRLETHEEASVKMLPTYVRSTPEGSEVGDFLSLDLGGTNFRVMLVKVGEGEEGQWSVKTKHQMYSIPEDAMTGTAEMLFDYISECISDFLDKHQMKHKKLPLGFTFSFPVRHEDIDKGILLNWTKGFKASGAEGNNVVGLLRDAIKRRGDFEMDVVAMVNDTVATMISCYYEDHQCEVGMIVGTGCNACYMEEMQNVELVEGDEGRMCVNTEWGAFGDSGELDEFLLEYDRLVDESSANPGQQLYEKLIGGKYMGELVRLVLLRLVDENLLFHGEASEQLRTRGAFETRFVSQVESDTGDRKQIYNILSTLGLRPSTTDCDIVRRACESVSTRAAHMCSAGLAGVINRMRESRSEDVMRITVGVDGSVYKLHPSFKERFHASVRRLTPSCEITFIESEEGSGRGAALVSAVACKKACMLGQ
T1 sequence (Q14397 whole entry, looked up): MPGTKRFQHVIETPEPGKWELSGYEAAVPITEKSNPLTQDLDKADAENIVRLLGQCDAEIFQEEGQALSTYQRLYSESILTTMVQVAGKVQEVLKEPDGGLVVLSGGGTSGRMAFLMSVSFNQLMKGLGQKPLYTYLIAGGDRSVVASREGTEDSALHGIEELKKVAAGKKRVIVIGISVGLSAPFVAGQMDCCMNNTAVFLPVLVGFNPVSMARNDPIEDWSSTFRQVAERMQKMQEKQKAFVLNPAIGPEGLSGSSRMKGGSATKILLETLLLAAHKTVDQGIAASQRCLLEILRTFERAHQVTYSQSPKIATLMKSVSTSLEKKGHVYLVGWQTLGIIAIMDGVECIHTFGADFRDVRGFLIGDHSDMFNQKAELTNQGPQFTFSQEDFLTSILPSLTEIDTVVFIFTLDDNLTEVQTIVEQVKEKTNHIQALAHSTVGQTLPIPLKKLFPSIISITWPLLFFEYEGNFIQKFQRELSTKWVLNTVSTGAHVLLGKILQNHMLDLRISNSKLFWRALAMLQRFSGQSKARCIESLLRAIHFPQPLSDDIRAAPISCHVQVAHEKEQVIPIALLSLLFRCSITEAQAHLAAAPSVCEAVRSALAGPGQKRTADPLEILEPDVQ
In short: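 GST-GCK (10 nM) with FLAG-GKRP (10 nM), 5 mM glucose and 0.4 mM ATP in pH 7.6 Hepes; compounds preincubated 20 min with substrate. G6PDH/diaphorase coupling converts resazurin to resorufin, read kinetically (ex 525/em 590 nm) for 30 min.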

[7] = biological target: T1, Hexokinase-4 (Homo sapiens) + Glucokinase regulatory protein (Homo sapiens); assay: qHTS assay for inhibitors of recombinant human GCK-GKRP interaction: ADP-Glo assay (AID 743206)
In short: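 GST-GCK and FLAG-GKRP (15 nM each in the dispensed mix, with 2 uM S6P) react with 0.4 mM ATP and 5 mM glucose (final) in Hepes pH 7.6 for 60 min at room temperature. ADP is measured by ADP-Glo luminescence.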

[8] = Natriuretic polypeptide receptor (hNpr1) antagonism - Pilot counterscreen GloSensor control cell line (AID 1347045; calls by dose curve)
In short: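 HEK293 cells carrying the GloSensor cGMP sensor (GIP/pGS-40F) were loaded with 2% GloSensor reagent for 2 h, exposed to compounds for 30 min, and then stimulated with 50 uM sodium nitroprusside for 20 min at room temperature.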

[9] = biological target: Atrial natriuretic peptide receptor 1 (Homo sapiens) (UniProt P16066); assay: Natriuretic polypeptide receptor (hNpr1) antagonism - Pilot screen (AID 1347049; calls by dose curve;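 also: agonist-evoked cGMP luminescence read 20 min after hNppA addition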)
Atrial natriuretic peptide receptor 1 (Homo sapiens), sequence (P16066 whole entry, looked up): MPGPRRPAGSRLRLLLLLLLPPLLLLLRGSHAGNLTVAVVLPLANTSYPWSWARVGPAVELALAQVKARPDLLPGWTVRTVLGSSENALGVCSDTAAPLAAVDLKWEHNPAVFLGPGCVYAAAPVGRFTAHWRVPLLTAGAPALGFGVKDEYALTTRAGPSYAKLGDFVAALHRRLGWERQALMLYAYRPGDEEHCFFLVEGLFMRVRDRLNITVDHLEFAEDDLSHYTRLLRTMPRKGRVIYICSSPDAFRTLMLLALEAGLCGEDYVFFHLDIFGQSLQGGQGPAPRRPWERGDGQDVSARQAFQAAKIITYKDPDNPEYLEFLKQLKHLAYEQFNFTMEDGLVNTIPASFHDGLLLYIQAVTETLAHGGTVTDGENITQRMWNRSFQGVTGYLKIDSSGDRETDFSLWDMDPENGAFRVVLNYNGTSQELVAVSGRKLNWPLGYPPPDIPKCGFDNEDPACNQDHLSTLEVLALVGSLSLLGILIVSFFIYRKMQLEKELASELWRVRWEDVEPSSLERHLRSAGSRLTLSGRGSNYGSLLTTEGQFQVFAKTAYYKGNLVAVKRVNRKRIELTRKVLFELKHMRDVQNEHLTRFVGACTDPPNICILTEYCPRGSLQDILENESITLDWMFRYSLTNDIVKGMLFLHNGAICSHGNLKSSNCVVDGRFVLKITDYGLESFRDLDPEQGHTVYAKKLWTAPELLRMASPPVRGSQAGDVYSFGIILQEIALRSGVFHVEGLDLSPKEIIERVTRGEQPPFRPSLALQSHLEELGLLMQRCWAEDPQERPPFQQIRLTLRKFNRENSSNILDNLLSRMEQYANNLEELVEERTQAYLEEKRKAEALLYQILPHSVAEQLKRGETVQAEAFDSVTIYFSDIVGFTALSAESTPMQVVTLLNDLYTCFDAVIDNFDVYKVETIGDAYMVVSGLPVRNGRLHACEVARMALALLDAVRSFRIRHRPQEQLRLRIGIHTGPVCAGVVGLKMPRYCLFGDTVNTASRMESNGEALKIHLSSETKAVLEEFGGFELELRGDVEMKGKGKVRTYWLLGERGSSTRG
In short: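 Readout is cGMP-driven firefly luciferase luminescence in HEK293 cells carrying hNpr1 and a PDE5-domain GloSensor, read before and 20 min after 0.1 nM hNppA stimulation. Cells had 2% substrate reagent for 2 h and test compound for 30 min.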

[10] = biological target: Atrial natriuretic peptide receptor 2 (Homo sapiens) (UniProt P20594); assay: Natriuretic polypeptide receptor (hNpr2) antagonism - Pilot subtype selectivity assay (AID 1347050; calls by dose curve)
In short: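 Pilot selectivity screen against hNpr2: HEK293 cGMP-sensor cells are treated with LOPAC1280 compounds, then with hNppC peptide at 1 nM final. The cGMP-driven luminescence change over 20 min at room temperature is the read-out.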

[11] = biological target: T2, Tyrosine-protein phosphatase non-receptor type substrate 1 (Homo sapiens) + Leukocyte surface antigen CD47 (Homo sapiens) (UniProt P78324+Q08722); assay: CD47-SIRPalpha protein protein interaction - LANCE assay qHTS validation (AID 1347057; active = well fitted curve in the direction sought with a large enough effect in the signal ratio, with a control signal flat, not every such curve was filed as active; the % refers to the signal ratio)
T2 sequence (P78324 whole entry, looked up): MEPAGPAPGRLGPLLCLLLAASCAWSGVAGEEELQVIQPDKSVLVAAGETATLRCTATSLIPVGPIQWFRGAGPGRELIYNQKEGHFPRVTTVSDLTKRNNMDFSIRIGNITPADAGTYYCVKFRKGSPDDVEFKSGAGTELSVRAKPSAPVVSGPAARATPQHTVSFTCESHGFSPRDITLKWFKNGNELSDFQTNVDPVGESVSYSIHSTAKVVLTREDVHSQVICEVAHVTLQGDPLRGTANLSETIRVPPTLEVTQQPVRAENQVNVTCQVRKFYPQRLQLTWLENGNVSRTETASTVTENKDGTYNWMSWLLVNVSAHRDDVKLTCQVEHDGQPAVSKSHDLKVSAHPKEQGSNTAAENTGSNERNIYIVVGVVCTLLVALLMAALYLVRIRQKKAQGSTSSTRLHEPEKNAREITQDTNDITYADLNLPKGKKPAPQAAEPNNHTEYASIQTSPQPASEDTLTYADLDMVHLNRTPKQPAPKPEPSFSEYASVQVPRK
T2 sequence (Q08722 whole entry, looked up): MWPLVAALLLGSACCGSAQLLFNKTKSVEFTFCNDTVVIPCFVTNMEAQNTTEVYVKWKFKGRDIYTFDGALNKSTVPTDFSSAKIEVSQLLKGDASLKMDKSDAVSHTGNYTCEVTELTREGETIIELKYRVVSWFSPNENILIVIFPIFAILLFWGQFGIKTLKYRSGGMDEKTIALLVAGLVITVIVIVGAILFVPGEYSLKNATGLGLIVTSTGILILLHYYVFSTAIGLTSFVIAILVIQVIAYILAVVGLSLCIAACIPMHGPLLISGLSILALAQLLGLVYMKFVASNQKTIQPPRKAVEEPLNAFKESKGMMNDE
In short: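 First, His-tagged CD47 and Eu-labelled anti-His antibody met the compound for 30 min; next, site-specifically biotinylated SIRPalpha was added for 30 min; finally streptavidin-APC was added before reading the TR-FRET ratio.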

[12] = biological target: T2, Tyrosine-protein phosphatase non-receptor type substrate 1 (Homo sapiens) + Leukocyte surface antigen CD47 (Homo sapiens); assay: CD47-SIRPalpha protein protein interaction - HTRF assay qHTS validation (AID 1347058; active = well fitted curve in the direction sought with a large enough effect in the signal ratio, not every such curve was filed as active; the % refers to the signal ratio;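 also: recombinant soluble extracellular CD47 with His tag and biotinylated SIRPalpha domains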)
In short: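 TR-FRET read (Ch1/Ch2 ratio) of soluble extracellular CD47 and Avi-biotinylated SIRPalpha domains in PBS pH 7.4 with 0.05% IGEPAL; 7-point compound titration. Sequential 30 min room-temperature steps; non-biotinylated SIRPalpha as control inhibitor.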

[13] = biological target: T2, Tyrosine-protein phosphatase non-receptor type substrate 1 (Homo sapiens) + Leukocyte surface antigen CD47 (Homo sapiens); assay: CD47-SIRPalpha protein protein interaction - Alpha assay qHTS validation (AID 1347059);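 also: bead proximity luminescence from CD47 binding SIRPalpha after compound preincubation with SIRPalpha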
In short: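 Binding is measured by AlphaScreen proximity: Ni-NTA acceptor beads capture His-CD47, streptavidin donor beads capture biotin-SIRPalpha. Each of three additions (SIRPalpha with compound, CD47, beads) incubates 30 min at room temperature protected from light.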

[14] = biological target: Parathyroid hormone/parathyroid hormone-related peptide receptor (Homo sapiens) (UniProt Q03431); assay: qHTS for PTHR1 Agonists: Optimization Screen against the NCGC LOPAC library (AID 1347079);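 also: GloSensor cAMP luminescence in HEK-293 GP2 cells expressing human PTHR1 with IBMX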
Parathyroid hormone/parathyroid hormone-related peptide receptor (Homo sapiens), sequence (Q03431 whole entry, looked up): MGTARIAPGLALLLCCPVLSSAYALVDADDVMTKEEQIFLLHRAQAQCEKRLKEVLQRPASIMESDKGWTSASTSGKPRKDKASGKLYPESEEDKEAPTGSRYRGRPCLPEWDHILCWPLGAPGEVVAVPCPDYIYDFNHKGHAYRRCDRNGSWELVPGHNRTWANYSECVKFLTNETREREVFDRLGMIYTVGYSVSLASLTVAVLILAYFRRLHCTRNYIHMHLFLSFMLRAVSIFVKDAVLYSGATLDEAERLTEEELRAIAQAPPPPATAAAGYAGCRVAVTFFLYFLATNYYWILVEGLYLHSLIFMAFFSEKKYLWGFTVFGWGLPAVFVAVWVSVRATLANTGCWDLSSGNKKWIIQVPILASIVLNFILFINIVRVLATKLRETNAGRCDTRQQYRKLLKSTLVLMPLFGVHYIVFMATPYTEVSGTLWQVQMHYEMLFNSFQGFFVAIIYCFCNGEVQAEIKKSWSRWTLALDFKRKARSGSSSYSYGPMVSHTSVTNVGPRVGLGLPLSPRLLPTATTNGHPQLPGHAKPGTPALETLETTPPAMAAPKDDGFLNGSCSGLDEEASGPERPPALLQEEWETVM
In short: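 Compounds were tested across a qHTS titration. PTHR1-expressing GP2 cells report cAMP rises via GloSensor luminescence after 1 hr compound exposure at 37C with IBMX present.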

[15] = biological target: N-terminal Xaa-Pro-Lys N-methyltransferase 1 (Homo sapiens) (UniProt Q9BV86); assay: qHTS Assay for Inhibitors of N-terminal methyltransferase 1 (NTMT1): LOPAC validation of the NTMT1 SAHH-coupled ThioGlo3 Assay (AID 1347143);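 also: SAH from peptide methylation measured as thiol fluorescence via SAHH coupling and ThioGlo3; potency is read from the fitted curve at half-maximal effect; nearly all actives have a fitted effect of over 70% in size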
N-terminal Xaa-Pro-Lys N-methyltransferase 1 (Homo sapiens), sequence (Q9BV86 whole entry, looked up): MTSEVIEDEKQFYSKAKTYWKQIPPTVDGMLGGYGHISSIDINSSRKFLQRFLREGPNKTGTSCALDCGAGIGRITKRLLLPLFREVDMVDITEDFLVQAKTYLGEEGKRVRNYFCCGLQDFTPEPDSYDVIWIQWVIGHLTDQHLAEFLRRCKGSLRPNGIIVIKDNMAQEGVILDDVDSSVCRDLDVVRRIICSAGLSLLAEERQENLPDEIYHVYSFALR
In short: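 Inhibition of NTMT1 methylation of peptide SPKRIA is followed by converting SAH with SAHH and labelling the released thiol with ThioGlo3. Plates are read at 340/450nm before and 30 min after reagent addition, both at room temperature.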

[16] = qHTS to identify inhibitors of the type 1 interferon - major histocompatibility complex class I in skeletal muscle: primary screen against the NCATS LOPAC collection (AID 1347405);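 also: lytic HiBiT luminescence reporting HLA-B protein level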
In short: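 Immortalized human C25cl48 myoblasts with HiBiT knocked into endogenous HLA-B*08:01 were stimulated with 4.0 ng/ml IFN-beta and given compounds in a 7-point, 1:4.3 titration from 46 uM final; after 24 hrs, lytic HiBiT luminescence was read.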

[17] = qHTS for inhibitors of adenylyl cyclases using a fission yeast platform: a pilot screen against the NCATS LOPAC library (AID 1347410)
In short: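 S. pombe CHP2027 (AC9-GNAS-PDE4D2) carrying a PKA-repressed fbp1-GFP reporter was exposed to LOPAC compounds (final up to 57 µM) for 18 h at 30C in the dark, in EMM with histidine, lysine and uracil; GFP gain-of-signal read by laser scanning cytometry.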

[18] = Validation qHTS assay for inhibitors of Activation Induced Cytidine Deaminase (AID): UDG Counterscreen signal (AID 1347427)
In short: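 Counterscreen read of UDG activity (2 U/mL, 4/3x) in the FRET deamination format with AID (1 uM, 4/3x), DJC20/DJC23 substrates (250 nM, 4x), 4 h at room temperature. NaOH stop, fluorescence at 560 ex/665 em.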

[19] = biological target: Single-stranded DNA cytosine deaminase (Homo sapiens) (UniProt Q9GZX7); assay: Validation qHTS assay for inhibitors of Activation Induced Cytidine Deaminase (AID): AID signal (AID 1347429)
Single-stranded DNA cytosine deaminase (Homo sapiens), sequence (Q9GZX7 whole entry, looked up): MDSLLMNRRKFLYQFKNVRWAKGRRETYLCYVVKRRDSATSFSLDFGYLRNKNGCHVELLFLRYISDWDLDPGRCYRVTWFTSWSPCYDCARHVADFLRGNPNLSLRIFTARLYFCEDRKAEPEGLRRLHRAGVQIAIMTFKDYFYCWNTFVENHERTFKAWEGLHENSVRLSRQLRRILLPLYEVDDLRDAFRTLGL
In short: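 AID and UDG were combined and compounds added at final up to 114 uM, then DJC20/DJC23 FRET substrate was added for 4 hr at room temperature. NaOH was then added for 30 min before fluorescence was read at 540/590 nm.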

[20] = biological target: Calcium and integrin-binding protein 1 (Homo sapiens) (UniProt Q99828); assay: Validation qHTS for Identification of Calcium Integrin Binding protein 1 (CIB1) Competitor (AID 1508618)
Calcium and integrin-binding protein 1 (Homo sapiens), sequence (Q99828 whole entry, looked up): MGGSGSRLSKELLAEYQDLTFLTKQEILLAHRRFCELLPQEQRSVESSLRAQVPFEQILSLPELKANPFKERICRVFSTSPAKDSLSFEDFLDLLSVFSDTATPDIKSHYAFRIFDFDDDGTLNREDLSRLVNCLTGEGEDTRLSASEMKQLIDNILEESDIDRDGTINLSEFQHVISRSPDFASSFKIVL
In short: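 CIB1-GST (1 uM final) in 5 mM HEPES pH 7.4, 125 mM NaCl, 5 mM CaCl2, 0.01% Tween20 was preincubated 15 min at room temperature with compound (up to 114 uM), then FITC-alphaIIb peptide (100 nM) added for 15 min; fluorescence polarization read.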

[21] = Primary qHTS for small molecule stabilizers of the endoplasmic reticulum resident proteome: Secreted ER Calcium Modulated Protein (SERCaMP) assay (AID 1508630)
In short: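 GLuc-SERCaMP-expressing SH-SY5Y cells, pretreated 16 h with compound, are challenged with thapsigargin to empty ER calcium stores; after 4 h, coelenterazine is added directly to the medium and luminescence is imaged.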

Papain (Carica papaya) = Papain (Carica papaya) (UniProt P00784); assay: Primary qHTS assay for inhibitors of the protease papain (AID 1645873);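 also: papain turnover of Z-FR-AMC read as the AMC fluorescence gain over 10 min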
[22] = biological target: Catechol O-methyltransferase (Homo sapiens) (UniProt P21964); assay: Confirmatory Screen for Target Class Profiling of Small Molecule Inhibitors of Methyltransferases (AID 1745852); details: MTase-Glo luminescence, SAH detection, recombinant enzyme; measured here: COMT max response; stronger effect = lower value
[23] = biological target: Guanidinoacetate N-methyltransferase (Homo sapiens) (UniProt Q14353); assay: as above; details: activity change, negative = inhibition: at 57.3 µM (top of the series) unless noted
[24] = biological target: Nicotinamide N-methyltransferase (Homo sapiens) (UniProt P40261); assay: as above; details: MTase-Glo luminescence, SAH detection, recombinant enzyme; measured here: NNMT max response; stronger effect = lower value
Nicotinamide N-methyltransferase (Homo sapiens), sequence (P40261 whole entry, looked up): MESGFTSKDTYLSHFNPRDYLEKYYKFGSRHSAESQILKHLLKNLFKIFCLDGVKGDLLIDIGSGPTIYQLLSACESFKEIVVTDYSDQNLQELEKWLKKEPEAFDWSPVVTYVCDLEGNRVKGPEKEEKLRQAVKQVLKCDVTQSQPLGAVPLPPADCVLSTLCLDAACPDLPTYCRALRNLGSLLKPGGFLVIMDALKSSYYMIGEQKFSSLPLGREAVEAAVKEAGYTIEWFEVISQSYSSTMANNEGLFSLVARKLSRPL

[25] = biological target: Phenylethanolamine N-methyltransferase (Homo sapiens) (UniProt P11086); assay: as above; details: MTase-Glo luminescence, SAH detection, recombinant enzyme; measured here: PNMT max response; stronger effect = lower value
[26] = biological target: Metallo-beta-lactamase type 2 (Klebsiella pneumoniae) (UniProt C7C422); assay: qHTS to identify inhibitors of the New Delhi Metallo-beta-lactamase (NDM): assay validation screen against the NCATS LOPAC Collection (AID 1794843);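 also: nitrocefin turnover by NDM-1 measured as 485 nm absorbance at plateau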
In short: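 NDM-1 at 2 nM final in 50 mM HEPES pH 7.0 with 1 uM ZnSO4 and 0.01% Tween20 was preincubated with library compounds in DMSO. Nitrocefin (50 uM stock) was then added, and absorbance at 485 nm was read at the kinetic plateau.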

[27] = biological target: Glutathione peroxidase 1 (Homo sapiens) (UniProt P07203); assay: Primary qHTS Assay for Inhibitors of Recombinant Selenoprotein Glutathione Peroxidase 1 (GPX1) (AID 1845191); also: nearly all actives have a fitted effect of over 65% in size
Glutathione peroxidase 1 (Homo sapiens), sequence (P07203 whole entry, looked up): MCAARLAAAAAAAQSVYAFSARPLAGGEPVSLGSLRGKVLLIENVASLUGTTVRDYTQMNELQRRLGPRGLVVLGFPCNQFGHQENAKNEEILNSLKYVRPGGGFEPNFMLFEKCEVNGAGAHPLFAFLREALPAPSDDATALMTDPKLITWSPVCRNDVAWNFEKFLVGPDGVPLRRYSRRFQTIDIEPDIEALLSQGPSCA
In short: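 10 nM GPX1 + cpd, 30 min RT; start w/ 1 mM GSH, 0.5 mM cumene hydroperoxide, 0.5 mM NADPH, 100 nM GR, 0.01% BSA; buffer 50 mM Tris-HCl pH 7.5, 2 mM EDTA, 150 mM NaCl; Fl 340/450, 0 & 15 min.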

[28] = biological target: Phospholipid hydroperoxide glutathione peroxidase GPX4 (Homo sapiens) (UniProt P36969); assay: Primary qHTS Assay for Inhibitors of Recombinant Selenoprotein Glutathione Peroxidase 4 (GPX4) (AID 1845192); details: outcome: dose series up to 50 µM unless noted; also: nearly all actives have a fitted effect of over 65% in size
Phospholipid hydroperoxide glutathione peroxidase GPX4 (Homo sapiens), sequence (P36969 whole entry, looked up): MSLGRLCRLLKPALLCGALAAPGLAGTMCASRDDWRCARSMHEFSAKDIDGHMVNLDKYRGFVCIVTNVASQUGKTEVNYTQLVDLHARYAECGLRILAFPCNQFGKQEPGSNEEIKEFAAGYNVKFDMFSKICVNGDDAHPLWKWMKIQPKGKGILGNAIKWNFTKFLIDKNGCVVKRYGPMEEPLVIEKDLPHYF
In short: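 NADPH consumption, followed by fluorescence at 340/450 nm between 0 and 15 min, reports GPX4 activity via coupled glutathione reductase (100 nM). Enzyme 200 nM was pre-exposed to compound 30 min; 0.5 mM cumene hydroperoxide and 1 mM GSH served as substrates.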

In the case of Oc1cc2c(c(Cl)c1O)CCNCC2c1ccccc1 (centres undefined), the outcome [1] is reported as “inactive”, the Potency [2] is reported as “inactive” and the outcome [3] is reported as “inactive”. For the same molecule, the outcome [4] was “inactive”, the Potency [5] was “inactive” and the outcome [6] was “inactive”. For the same molecule, the outcome [7] was “inactive”, the Potency [8] was “inactive” and the Potency [9] was “inactive”. The Potency [10] was “inactive”, the outcome [11] was “inactive” and the outcome [12] was “inactive”. The Potency [13] was “inactive”, the outcome [14] was “inactive” and the Potency [15] was 39.8 µM (active). The Potency [16] was “inactive”, the outcome [17] was “inactive” and the outcome [18] was “inactive”. For the same molecule, the Potency [19] was “inactive”, the outcome [20] was “inactive” and the Potency [21] was “inactive”. For the same molecule, the Potency (Papain (Carica papaya)) was “inactive”, the activity [22] was 72.9% and the activity change, negative = inhibition [23] was 2.7%. For the same molecule, the activity [24] was -10.3%, the activity [25] was 7.26% and the Potency [26] was “inactive”. For the same molecule, the Potency [27] was “inactive” and the Potency [28] was “inactive”.
